Data taken from PubChem BioAssay AID1159580 (chemical genetic matrix, 2015).
“And” between values parts separate entries of the source, which are not always exact repeats. Equal entries are not always repeated. Screen size: about 5,500 compounds; about 2,000 (36%) were called active. Inconclusive results (about 18%) are left out. Rule as the data show it: active = normalized growth mostly below about 0.91 (no sharp cut-off); inconclusive = no clear call, values can overlap the other calls; inactive = mostly above about 0.92. Some of the results follow.

Assay: chemical genetic growth profiling, strain panel (AID 1159580);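 also: tested at 20 µM; growth read once vehicle control cultures reached saturation at 30 °C; 1 = growth at the plate median or of vehicle wells; lower values mean less growth of the strain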
Conditions: S. cerevisiae deletion strains, growth OD

Measured: normalized growth

C[n+]1c2cc(N)ccc2cc2ccc(N)cc21
active: locus YAL013W, strain DEP1, stronger effect = lower value 0.748 | locus YAL021C, strain ccr4, stronger effect = lower value 0.335 | locus YAL026C, strain drs2, stronger effect = lower value 0.586 | locus YAL030W, strain snc1, stronger effect = lower value 0.505 | locus YBL061C, strain skt5, stronger effect = lower value 0.616 | locus YBR009C, strain hhf1, stronger effect = lower value 0.356 | locus YBR023C, strain chs3, stronger effect = lower value 0.666 | locus YBR229C, strain ROT2, stronger effect = lower value 0.888 | locus YBR231C, strain swc5, stronger effect = lower value 0.359 | locus YBR279W, strain paf1, stronger effect = lower value 0.701 | locus YCL011C, strain gbp2, stronger effect = lower value 0.438 | locus YCL016C, strain dcc1, stronger effect = lower value 0.331 | locus YCL029C, strain bik1, stronger effect = lower value 0.67 | locus YCL069W, strain vba3, stronger effect = lower value 0.588 | locus YCR088W, strain abp1, stronger effect = lower value 0.55 | locus YDL005C, strain med2, stronger effect = lower value 0.572 | locus YDL035C, strain GPR1, stronger effect = lower value 0.72 | locus YDL040C, strain nat1, stronger effect = lower value 0.718 | locus YDL074C, strain BRE1, stronger effect = lower value 0.575 | locus YDL101C, strain DUN1, stronger effect = lower value 0.761 | locus YDL134C, strain PPH21, stronger effect = lower value 0.726 | locus YDL192W, strain arf1, stronger effect = lower value 0.844 | locus YDR001C, strain nth1, stronger effect = lower value 0.74 | locus YDR069C, strain doa4, stronger effect = lower value 0.591 | locus YDR101C, strain arx1, stronger effect = lower value 0.81 | locus YDR137W, strain rgp1, stronger effect = lower value 0.616 | locus YDR150W, strain NUM1, stronger effect = lower value 0.831 | locus YDR159W, strain sac3, stronger effect = lower value 0.77 | locus YDR162C, strain NBP2, stronger effect = lower value 0.723 | locus YDR195W, strain ref2 1.22 [resistant] | locus YDR297W, strain sur2, stronger effect = lower value 0.652 | locus YDR318W, strain mcm21, stronger effect = lower value 0.834 | locus YDR334W, strain swr1, stronger effect = lower value 0.412 | locus YDR335W, strain msn5, stronger effect = lower value 0.499 | locus YDR388W, stronger effect = lower value 0.722 | locus YDR392W, strain spt3, stronger effect = lower value 0.352 | locus YDR502C, strain sam2, stronger effect = lower value 0.793 | locus YEL003W, strain gim4, stronger effect = lower value 0.491 | locus YEL037C, strain rad23, stronger effect = lower value 0.437 | locus YEL061C, strain CIN8 (second series), stronger effect = lower value 0.652 | locus YEL061C, strain CIN8, stronger effect = lower value 0.851 | locus YER015W, strain faa2, stronger effect = lower value 0.498 | locus YER016W, strain bim1, stronger effect = lower value 0.479 | locus YER111C, strain swi4, stronger effect = lower value 0.633 | locus YER155C, strain BEM2 (second series), stronger effect = lower value 0.272 | locus YER167W, strain BCK2, stronger effect = lower value 0.754 | locus YFR010W, strain ubp6, stronger effect = lower value 0.536 | locus YGL086W, strain mad1, stronger effect = lower value 0.778 | locus YGL173C, strain kem1, stronger effect = lower value 0.481 | locus YGL227W, strain vid30, stronger effect = lower value 0.671 | locus YGL240W, strain doc1, stronger effect = lower value 0.63 | locus YGL248W, strain PDE1, stronger effect = lower value 0.758 | locus YGL253W, strain hxk2, stronger effect = lower value 0.425 | locus YGR078C, strain PAC10, stronger effect = lower value 0.722 | locus YGR135W, strain pre9, stronger effect = lower value 0.777 | locus YGR229C, strain SMI1, stronger effect = lower value 0.704 | locus YGR252W, strain gcn5, stronger effect = lower value 0.531 | locus YHR013C, strain ard1, stronger effect = lower value 0.397 | locus YHR027C, strain rpn1, stronger effect = lower value 0.546 | locus YHR079C, strain IRE1 (second series), stronger effect = lower value 0.779 | locus YHR079C, strain IRE1, stronger effect = lower value 0.841 | locus YHR129C, strain ARP1, stronger effect = lower value 0.897 | locus YHR142W, strain chs7, stronger effect = lower value 0.44 | locus YHR200W, strain rpn10, stronger effect = lower value 0.682 | locus YIL066C, strain RNR3, stronger effect = lower value 0.792 | locus YIL073C, strain SPO22, stronger effect = lower value 0.534 | locus YIR030C, strain dcg1, stronger effect = lower value 0.859 | locus YJL092W, strain hpr5, stronger effect = lower value 0.253 | locus YJL095W, strain BCK1 (second series), stronger effect = lower value 0.487 | locus YJL095W, strain BCK1, stronger effect = lower value 0.486 and 0.879 | locus YJL115W, strain asf1, stronger effect = lower value 0.369 | locus YJL129C, strain trk1, stronger effect = lower value 0.773 | locus YJL134W, strain LCB3, stronger effect = lower value 0.912 | locus YJL154C, strain vps35, stronger effect = lower value 0.808 | locus YJL164C, strain tpk1, stronger effect = lower value 0.417 | locus YJL166W, strain qcr8, stronger effect = lower value 0.392 | locus YJL168C, strain set2, stronger effect = lower value 0.91 | locus YJL187C, strain SWE1 (second series), stronger effect = lower value 0.708 | locus YJR043C, strain POL32, stronger effect = lower value 0.703 | locus YJR075W, strain HOC1, stronger effect = lower value 0.566
inactive: locus YBR021W, strain FUR4, stronger effect = lower value 1.11 | locus YBR171W, strain sec66, stronger effect = lower value 0.934 | locus YDL185W, strain tfp1, stronger effect = lower value 0.938 | locus YER110C, stronger effect = lower value 0.961 | locus YER155C, strain BEM2, stronger effect = lower value 0.935 | locus YGL078C, strain dbp3, stronger effect = lower value 0.937 | locus YGL167C, strain pmr1, stronger effect = lower value 0.938 | locus YHR094C, strain hxt1, stronger effect = lower value 0.939 | locus YIL125W, strain kgd1, stronger effect = lower value 0.945 | locus YJR066W, strain TOR1, stronger effect = lower value 0.849
0.724 (active) and 0.882 (inactive): locus YHR030C, strain SLT2, stronger effect = lower value
